Source: ChEMBL document CHEMBL3988442, “University of Dundee, Small-Polar-MMV Screening Library” (2021)
For some assays here: Entries with a potency or affinity are not part of this list.

Legend:
Set-up in all cases: scale not given: direction of the effect not stated beside the values
[1] = biological target: Protein translocase subunit SecA (Escherichia coli (strain K12)) (UniProt P10408); assay: Assay to Identify E. coli SecA ATPase Inhibitors; assay type: functional; settings: 30 µM
[2] = biological target: T1, Ubiquitin-activating enzyme e1, putative (Leishmania donovani (strain BPK282A1)) (UniProt E9BSI1); assay: Leishmania donovani Ubiquitin Activating Enzyme (LdE1); assay type: functional; settings: 30 µM
T1 sequence (whole entry): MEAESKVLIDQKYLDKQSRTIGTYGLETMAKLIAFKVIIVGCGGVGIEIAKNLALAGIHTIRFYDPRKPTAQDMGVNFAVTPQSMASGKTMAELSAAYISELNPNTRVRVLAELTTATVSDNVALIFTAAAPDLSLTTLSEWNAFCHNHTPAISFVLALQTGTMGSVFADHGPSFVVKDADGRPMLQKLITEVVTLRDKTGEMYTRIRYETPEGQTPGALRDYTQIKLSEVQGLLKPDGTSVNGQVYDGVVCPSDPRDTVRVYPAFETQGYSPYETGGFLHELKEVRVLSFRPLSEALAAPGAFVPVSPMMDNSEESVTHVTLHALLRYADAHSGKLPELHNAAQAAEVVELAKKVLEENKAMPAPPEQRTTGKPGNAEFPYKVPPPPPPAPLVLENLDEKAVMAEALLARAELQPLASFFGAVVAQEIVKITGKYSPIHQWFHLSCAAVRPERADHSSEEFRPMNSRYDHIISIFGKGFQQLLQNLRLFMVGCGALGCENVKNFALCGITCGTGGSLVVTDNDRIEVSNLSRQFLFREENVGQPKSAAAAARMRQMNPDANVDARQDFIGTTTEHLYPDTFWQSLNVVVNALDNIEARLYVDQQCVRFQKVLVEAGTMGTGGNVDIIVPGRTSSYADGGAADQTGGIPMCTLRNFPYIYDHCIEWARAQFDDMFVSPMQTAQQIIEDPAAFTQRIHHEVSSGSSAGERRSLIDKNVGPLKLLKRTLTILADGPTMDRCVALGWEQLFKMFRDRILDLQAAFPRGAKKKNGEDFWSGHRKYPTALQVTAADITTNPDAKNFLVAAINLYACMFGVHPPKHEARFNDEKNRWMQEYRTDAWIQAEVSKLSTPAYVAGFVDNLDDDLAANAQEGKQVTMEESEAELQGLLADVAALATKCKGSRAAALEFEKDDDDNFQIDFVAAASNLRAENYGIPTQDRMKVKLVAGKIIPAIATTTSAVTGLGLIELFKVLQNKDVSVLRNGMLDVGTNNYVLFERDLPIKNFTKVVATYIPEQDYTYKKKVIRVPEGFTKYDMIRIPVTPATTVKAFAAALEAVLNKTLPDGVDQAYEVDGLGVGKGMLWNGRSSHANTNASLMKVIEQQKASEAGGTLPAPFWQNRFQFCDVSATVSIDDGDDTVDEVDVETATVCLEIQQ

[3] = biological target: AMP-activated protein kinase, AMPK (Homo sapiens) (UniProt P54646+O43741+P54619+Q9UGJ0+Q9Y478+Q13131+Q9UGI9); assay: AMP-dependent Kinase enzyme assay. An in vitro enzyme assay that detects ADP turnover that is directly proportional to AMPK activity. This uses naive AMPK that is activated during the assay with MK-8722; assay type: functional; settings: 30 µM
[4] = biological target: Sialic acid-binding Ig-like lectin 9 (Homo sapiens) (UniProt Q9Y336); assay: Hs-Siglec9 ALPHAscreen SOP 20170721; settings: 10 µM
Chain of Sialic acid-binding Ig-like lectin 9 (Homo sapiens) (Q9Y336 whole entry): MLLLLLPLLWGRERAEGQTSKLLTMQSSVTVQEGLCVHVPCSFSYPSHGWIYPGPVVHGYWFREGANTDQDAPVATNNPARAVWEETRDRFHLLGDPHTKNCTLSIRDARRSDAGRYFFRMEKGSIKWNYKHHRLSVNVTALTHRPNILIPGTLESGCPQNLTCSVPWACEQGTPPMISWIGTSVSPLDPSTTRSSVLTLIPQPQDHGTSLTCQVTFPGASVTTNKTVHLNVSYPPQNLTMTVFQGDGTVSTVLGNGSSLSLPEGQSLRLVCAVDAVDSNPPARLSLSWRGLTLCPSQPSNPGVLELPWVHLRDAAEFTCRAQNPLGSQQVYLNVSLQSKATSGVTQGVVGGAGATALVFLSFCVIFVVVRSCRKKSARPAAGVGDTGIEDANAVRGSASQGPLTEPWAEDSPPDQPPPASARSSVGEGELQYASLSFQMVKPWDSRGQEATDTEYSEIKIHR

Trypanosoma cruzi = assay: Trypanosoma cruzi phosphomannomutase and mannose-1-phosphate guanylyltransferase assay; assay type: functional; settings: 10 µM
[5] = biological target: T2, Arginase-2, mitochondrial (Homo sapiens) (UniProt P78540); assay: in vitro enzyme assay to detect the production of urea directly proportional to the activity of Arginase II; assay type: functional; settings: 33.3 µM; note: in the data most compounds retested in dose-response had high values
T2 sequence (whole entry): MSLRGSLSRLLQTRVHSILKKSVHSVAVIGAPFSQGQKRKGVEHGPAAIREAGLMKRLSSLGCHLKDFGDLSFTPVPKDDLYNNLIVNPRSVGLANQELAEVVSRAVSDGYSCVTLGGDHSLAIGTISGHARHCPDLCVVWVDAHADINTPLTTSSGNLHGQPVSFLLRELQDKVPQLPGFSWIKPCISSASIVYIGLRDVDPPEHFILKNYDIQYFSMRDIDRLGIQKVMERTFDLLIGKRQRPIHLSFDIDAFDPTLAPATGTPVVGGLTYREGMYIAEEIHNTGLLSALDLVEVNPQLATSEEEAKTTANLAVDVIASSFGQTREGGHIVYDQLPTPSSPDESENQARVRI

[6] = biological target: T3, Proteasome subunit beta (Trypanosoma cruzi) (UniProt O96673); assay: Trypanosoma cruzi proteasome chymotrypsin-like activity (TcProtChymo) assay.; note: in the data most compounds retested in dose-response had high values; assay type: functional; settings: 9.37 µM
T3 sequence (whole entry): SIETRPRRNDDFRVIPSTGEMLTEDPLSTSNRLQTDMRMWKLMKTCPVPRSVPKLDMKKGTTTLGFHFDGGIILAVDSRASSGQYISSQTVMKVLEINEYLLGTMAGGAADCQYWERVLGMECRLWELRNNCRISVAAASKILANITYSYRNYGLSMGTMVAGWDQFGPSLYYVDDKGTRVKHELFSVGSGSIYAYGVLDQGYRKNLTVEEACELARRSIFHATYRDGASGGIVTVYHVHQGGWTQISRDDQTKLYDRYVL

Homo sapiens = species: Homo sapiens; assay: To identify inhibition of the IFN signalling (Jak-Stat) pathway via expression of an eGFP reporter gene under the control of an IFN-stimulated response element (ISRE) containing MxA promoter.; assay type: functional; settings: 30 µM
[7] = biological target: T4, Tyrosyl-tRNA synthetase, putative (Trypanosoma cruzi (strain CL Brener)) (UniProt Q4DSP6); assay: Trypanosoma cruzi tyrosyl tRNA synthetase (TcYRS) _High Tyrosine SOP; assay type: functional; settings: 30 µM; note: in the data most compounds retested in dose-response had high values
T4 sequence (whole entry): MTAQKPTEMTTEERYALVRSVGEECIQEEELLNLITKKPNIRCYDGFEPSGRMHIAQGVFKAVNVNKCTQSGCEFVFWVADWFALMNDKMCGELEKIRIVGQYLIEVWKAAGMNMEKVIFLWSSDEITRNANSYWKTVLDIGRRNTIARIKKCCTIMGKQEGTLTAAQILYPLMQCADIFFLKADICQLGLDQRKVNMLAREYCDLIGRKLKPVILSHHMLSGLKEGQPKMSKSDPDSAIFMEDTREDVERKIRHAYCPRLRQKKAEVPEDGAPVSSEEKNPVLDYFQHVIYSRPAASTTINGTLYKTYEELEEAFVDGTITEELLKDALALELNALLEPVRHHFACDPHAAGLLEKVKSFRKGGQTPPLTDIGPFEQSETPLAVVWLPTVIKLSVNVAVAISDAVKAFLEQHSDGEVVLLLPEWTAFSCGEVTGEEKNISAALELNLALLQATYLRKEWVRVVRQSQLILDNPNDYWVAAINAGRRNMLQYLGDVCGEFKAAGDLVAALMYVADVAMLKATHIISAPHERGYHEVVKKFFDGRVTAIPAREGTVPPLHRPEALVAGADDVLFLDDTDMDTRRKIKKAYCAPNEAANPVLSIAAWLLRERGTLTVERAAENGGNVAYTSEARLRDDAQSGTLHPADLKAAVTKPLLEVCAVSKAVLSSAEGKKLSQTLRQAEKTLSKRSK

[8] = biological target: T4, Tyrosyl-tRNA synthetase, putative (Trypanosoma cruzi (strain CL Brener)); assay: Trypanosoma cruzi tyrosyl tRNA synthetase (TcYRS) SOP; assay type: functional; settings: 30 µM
[9] = biological target: Chromo domain-containing protein 1 (Saccharomyces cerevisiae (strain ATCC 204508 / S288c) (Baker's yeast)) (UniProt P32657); assay: ScCHD-1 Enzyme Inhibition Assay; assay type: functional; settings: 30 µM; note: in the data most compounds retested in dose-response had high values
Chain of Chromo domain-containing protein 1 (Saccharomyces cerevisiae (strain ATCC 204508 / S288c) (Baker's yeast)) (P32657 whole entry, the tested form may be a part): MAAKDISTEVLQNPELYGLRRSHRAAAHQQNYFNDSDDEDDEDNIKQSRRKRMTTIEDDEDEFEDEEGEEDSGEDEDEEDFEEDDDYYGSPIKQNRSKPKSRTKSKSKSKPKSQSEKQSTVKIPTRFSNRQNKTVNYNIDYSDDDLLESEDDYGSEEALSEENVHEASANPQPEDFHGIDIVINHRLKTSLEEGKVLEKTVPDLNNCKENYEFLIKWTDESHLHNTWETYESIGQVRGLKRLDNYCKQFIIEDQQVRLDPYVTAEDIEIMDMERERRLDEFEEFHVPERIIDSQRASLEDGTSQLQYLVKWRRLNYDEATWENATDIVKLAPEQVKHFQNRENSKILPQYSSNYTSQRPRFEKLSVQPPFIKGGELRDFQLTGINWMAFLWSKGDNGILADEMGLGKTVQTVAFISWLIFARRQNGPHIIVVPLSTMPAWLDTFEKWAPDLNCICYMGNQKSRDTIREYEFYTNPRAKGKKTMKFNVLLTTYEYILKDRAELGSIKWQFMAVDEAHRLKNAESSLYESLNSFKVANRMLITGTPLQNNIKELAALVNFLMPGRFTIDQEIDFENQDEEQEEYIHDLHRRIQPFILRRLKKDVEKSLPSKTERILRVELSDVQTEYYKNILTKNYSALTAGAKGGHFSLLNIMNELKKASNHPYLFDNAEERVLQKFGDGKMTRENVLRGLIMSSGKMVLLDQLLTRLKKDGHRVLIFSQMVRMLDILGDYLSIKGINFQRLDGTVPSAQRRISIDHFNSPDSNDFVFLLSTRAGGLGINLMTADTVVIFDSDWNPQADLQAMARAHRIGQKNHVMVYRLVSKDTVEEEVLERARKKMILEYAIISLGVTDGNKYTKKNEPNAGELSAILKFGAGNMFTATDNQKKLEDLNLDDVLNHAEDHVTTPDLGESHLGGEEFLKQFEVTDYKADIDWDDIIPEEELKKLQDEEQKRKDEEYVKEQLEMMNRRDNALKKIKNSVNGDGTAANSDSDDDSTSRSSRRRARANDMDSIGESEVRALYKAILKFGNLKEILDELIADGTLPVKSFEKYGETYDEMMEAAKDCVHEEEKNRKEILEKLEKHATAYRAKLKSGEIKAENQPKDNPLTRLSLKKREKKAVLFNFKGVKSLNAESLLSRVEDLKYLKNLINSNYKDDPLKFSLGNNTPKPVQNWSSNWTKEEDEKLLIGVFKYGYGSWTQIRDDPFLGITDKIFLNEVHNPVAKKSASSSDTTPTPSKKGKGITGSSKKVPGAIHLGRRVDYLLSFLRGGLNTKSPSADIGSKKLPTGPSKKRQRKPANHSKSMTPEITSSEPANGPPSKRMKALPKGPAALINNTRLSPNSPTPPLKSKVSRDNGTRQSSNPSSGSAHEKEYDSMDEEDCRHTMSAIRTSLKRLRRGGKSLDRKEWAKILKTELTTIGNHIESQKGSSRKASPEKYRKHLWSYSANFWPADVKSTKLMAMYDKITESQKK

Chain of Protein translocase subunit SecA (Escherichia coli (strain K12)) (P10408 whole entry): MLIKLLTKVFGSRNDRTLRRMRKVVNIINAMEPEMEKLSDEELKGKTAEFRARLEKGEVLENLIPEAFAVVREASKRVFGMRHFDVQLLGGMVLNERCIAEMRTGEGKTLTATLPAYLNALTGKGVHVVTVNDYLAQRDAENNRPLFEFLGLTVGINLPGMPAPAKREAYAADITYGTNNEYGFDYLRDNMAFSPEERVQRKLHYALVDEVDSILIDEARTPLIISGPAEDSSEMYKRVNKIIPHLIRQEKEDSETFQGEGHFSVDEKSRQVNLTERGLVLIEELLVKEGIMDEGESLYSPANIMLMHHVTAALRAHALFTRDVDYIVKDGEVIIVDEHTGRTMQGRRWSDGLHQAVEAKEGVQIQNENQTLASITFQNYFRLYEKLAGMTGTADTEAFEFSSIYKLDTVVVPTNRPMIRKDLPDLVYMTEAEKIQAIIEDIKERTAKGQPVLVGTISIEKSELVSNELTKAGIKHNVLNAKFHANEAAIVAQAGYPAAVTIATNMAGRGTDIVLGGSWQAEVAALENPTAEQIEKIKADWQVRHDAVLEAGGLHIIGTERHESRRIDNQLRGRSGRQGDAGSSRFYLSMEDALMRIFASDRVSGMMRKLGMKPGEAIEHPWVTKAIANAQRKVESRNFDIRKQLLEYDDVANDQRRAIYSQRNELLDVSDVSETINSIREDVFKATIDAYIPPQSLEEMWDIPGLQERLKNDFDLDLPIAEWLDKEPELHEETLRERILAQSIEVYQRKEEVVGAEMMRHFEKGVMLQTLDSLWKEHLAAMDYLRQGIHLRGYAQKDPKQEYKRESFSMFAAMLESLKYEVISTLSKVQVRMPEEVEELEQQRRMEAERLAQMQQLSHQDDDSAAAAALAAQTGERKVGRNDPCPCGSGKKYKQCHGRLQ

Structure (SMILES)	Percent Effect [1]	Percent Effect [2]	Percent Effect [3]	Percent Effect [4]	Percent Effect (Trypanosoma cruzi)	Percent Effect [5]	Percent Effect [6]	Percent Effect (Homo sapiens)	Percent Effect [7]	Percent Effect [8]	Percent Effect [9]
Cn1cccc1CN1CCC2(CCCN(C(=O)Cc3cccnc3)C2)C1 (stereo unspecified)	-2.25%	0%	-2.27%	-5.33%	-2.07%	-4.52%	1.39%	2.23%	-2.12%	-6.41%	-7.07%
c1cn(Cc2nnc(C3CCN(c4nccs4)CC3)n2C2CC2)cn1	-3.22%	16%	0.541%	19.9%	4.77%	13%	9.59%	7.24%	7.1%	8.64%	90.7%
CN(Cc1ccsc1)C(=O)c1cc2c([nH]c1=O)CCCC2=O	-3.09%	13.5%	-2.3%	9.82%	-2.32%	-0.185%	16.5%	3%	4.95%	18.3%	-6.06%
Cc1nonc1CN(C)CC1(O)CCCN(CCC2CCCCC2)C1=O (stereo unspecified)	2.32%	8%	-14.2%	-0.787%	1.66%	12.5%	16.4%	35.9%	10.4%	18.5%	-1.61%
COCCN1CCCC(O)(CN2CCN(c3ncccc3C)CC2)C1=O (stereo unspecified)	5.28%	-27%	-3.41%	7.83%	-5.21%	0.476%	15.3%	9.99%	8.99%	12.2%	-5.83%
CS(=O)(=O)N1CCCCCC1C1CCN(c2ncccc2C#N)CC1 (stereo unspecified)	-0.308%	-5.26%	9.82%	3.04%	6.58%	0%	-0.668%	-7.75%	0.49%	0%	2.11%
COCc1cnc2n1CCN(C(=O)C1=CCCCC1)C2C (stereo unspecified)	2.94%	17.3%	-3.72%	-2.8%	-1.77%	-16.7%	15.5%	33%	3.17%	12.8%	-8.38%
Cc1ccc(S(=O)(=O)NC(=O)c2c(C)noc2C(C)C)cc1C	-2.23%	10.5%	-4.09%	2.28%	1.07%	-3.55%	10.6%	-1.83%	3.19%	10.4%	-1.79%
Cc1nc(C2CCCN(C(=O)c3ccc(Cn4cccn4)o3)C2)no1 (stereo unspecified)	0.739%	-5.2%	2.21%	1.09%	-2.43%	5.34%	-4.9%	10.9%	3.88%	0%	0.66%
CC1(C)CC(N2Cc3nc(N)ncc3C2=O)CC(C)(C)N1	0.646%	10.4%	-3.77%	8.41%	4.23%	-35.9%	10.7%	11%	6.45%	21%	-5.13%
Cc1nc(CC(=O)N2CCC[C@H]2c2nc(C(C)C)no2)cs1	-6.79%	-1.39%	0.72%	-1.32%	1.26%	3.09%	7.19%	-13.6%	3.16%	5.13%	-0.504%
N#Cc1cccc(C(=O)N2CCc3ncc(Cn4cccn4)n3CC2)c1	-2.76%	-5.33%	6.89%	-4.2%	-1.74%	-56.1%	2.22%	-20.1%	-3.12%	-2.5%	-3.63%
Cc1noc(C)c1CN(C)CC1CCCN1c1cccnn1 (stereo unspecified)	-3.03%	13%	1.18%	-2.33%	0.0979%	0.21%	11.7%	11.2%	6.67%	18.8%	-25.9%
CC(C)c1ccc(C(C)NC(=O)N2CCC(n3cncn3)CC2)cc1 (stereo unspecified)	-4.08%	10.1%	-2.45%	13.7%	-3.87%	0%	5.49%	13.3%	3.45%	8.86%	-3.06%
CCN(c1ccc(C(=O)N2CCCC(C)C2)cc1)S(=O)(=O)CC (stereo unspecified)	-1.59%	-4.17%	8.62%	-2.11%	0.0972%	-3.09%	9.3%	23.2%	-2.1%	-7.69%	1.02%
CC(C)(C)c1nc(CN2CCCC(Cn3cncn3)C2)cs1 (stereo unspecified)	-0.434%	21.6%	-0.165%	-3.27%	5%	-17.6%	10.6%	3.9%	1.48%	18.5%	-8.38%
